Several values for one entry are separate records, joined by “and”; a condition that tells them apart may be missing. Identical values can stand only once. Records with an inconclusive call do not appear. Activity calls are given as the source filed them. Unless noted, the call rests on the fitted dose curve; in most records, active means well fitted curve in the direction sought with a large enough effect in the repeat runs; inconclusive means weak or mixed curves; inactive means no such curve, though single readings can be large; an effect the other way counts as inactive or inconclusive.
Columns and labels:
[1] = qHTS assay for small molecules that induce genotoxicity in human embryonic kidney cells expressing luciferase-tagged ATAD5 (AID 651632); further: nearly all actives have a fitted effect of over 15% in size
Summary of the method: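 Test compounds were delivered by pin tool onto HEK293T reporter cells (2,000/well) expressing ATAD5 fused to luciferase. After 16 hr at 37C, 5% CO2, Amplite was added for 30 min at room temperature and luminescence was measured.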

[2] = qHTS assay for small molecule agonists of the p53 signaling pathway - cell viability (AID 651633; calls by dose curve; further: nearly all actives have a fitted effect of over 30% in size; further: potency means the concentration at half of the fitted maximal effect)
Summary of the method: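 p53RE-bla cells, seeded at 4,000 per well and rested 5 h at 37 C/5% CO2, received compounds in DMSO for 16 h at 37 C. CellTiter-Glo was then added, and luminescence was read after 30 min at room temperature to gauge cytotoxicity.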

[3] = qHTS assay for small molecules that induce genotoxicity in human embryonic kidney cells expressing luciferase-tagged ATAD5 - cell viability (AID 651634; calls by dose curve; further: nearly all actives have a fitted effect of over 25% in size; further: potency means the concentration at half of the fitted maximal effect)
Summary of the method: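 Quantitative high-throughput format. HEK293T cells expressing ATAD5 fused to luciferase were plated at 2,000 cells/well and treated 15.5 hr with compound versus DMSO. Viability was determined by fluorescent live-cell protease substrate, 30 min at 37C.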

[4] = qHTS assay for small molecule disruptors of the mitochondrial membrane potential - cell viability (AID 720634; calls by dose curve; further: nearly all actives have a fitted effect of over 20% in size; further: potency means the concentration at half of the fitted maximal effect)
Summary of the method: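 Same-well counter-screen: following the MMP dye addition, CellTiter-Glo was added to 1 hr compound-treated HepG2 cells and luminescence read after 30 min at room temperature.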

[5] = qHTS assay for small molecule disruptors of the mitochondrial membrane potential (AID 720635); further: potency means the concentration at half of the fitted maximal effect
Summary of the method: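 HepG2 cells (2,000/well) attached overnight at 37C, then took compound for 1 hr at 37C, 5% CO2. Mito-MPS dye was added for 30 min; fluorescence was read at 490/535 nm (monomers) and 540/590 nm (aggregates).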

[6] = qHTS assay to test for compound auto fluorescence at 590 nm (red) in HepG2 cells (AID 720674)
Summary of the method: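 Rose Bengal sodium served as the red fluorophore standard. HepG2 monolayers (overnight attachment, MEM with 10% FBS) were exposed to test compounds for 1 hr at 37 C and read at Ex 540/Em 590 nm.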

[7] = qHTS assay to test for compound auto fluorescence at 535 nm (green) in HepG2 cells (AID 720675)
[8] = qHTS assay to test for compound auto fluorescence at 460 nm (blue) in HEK293 cells (AID 720678)
Summary of the method: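 After cell attachment (4-5 hr, 37C), compounds were pinned onto HEK293 monolayers in 10% dialyzed FBS medium. The blue channel (405/460 nm) was read following overnight culture. Equivalency was calculated against triamterene.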

[9] = qHTS assay to test for compound auto fluorescence at 590 nm (red) in HEK293 cells (AID 720679)
Summary of the method: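 Plates of HEK293 cells (10% dialyzed FBS) are treated with 23 nL compound or DMSO vehicle after a 4-5 hr attachment period, incubated overnight at 37C, and read for red fluorescence at 540/590nm.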

[10] = qHTS assay to test for compound auto fluorescence at 535 nm (green) in HEK293 cells (AID 720680)
[11] = qHTS assay to test for compound auto fluorescence at 460 nm (blue) in HEK293 cell free culture (AID 720681)
Summary of the method: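 Test compounds were pinned into cell-free culture medium (DMEM with 10% FBS) and fluorescence was read directly at Ex/Em 405/460 nm. Signals were expressed as fluorescence equivalents of triamterene, with DMSO vehicle as control.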

[12] = qHTS assay to test for compound auto fluorescence at 535 nm (green) in HEK293 cell free culture (AID 720682)
Summary of the method: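 Steps: dispense DMEM/10% FBS into empty wells; pin in compound or DMSO; measure fluorescence at 485/535 nm. Values are fluorescein equivalents.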

[13] = qHTS assay to test for compound auto fluorescence at 590 nm (red) in HEK293 cell free culture (AID 720683)
Summary of the method: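 Tox21 10K library compounds were pinned into cell-free DMEM with 10% FBS and fluorescence was read at excitation 540 nm. Activity is expressed as Rose Bengal sodium equivalency.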

[14] = qHTS assay to test for compound auto fluorescence at 590 nm (red) in HepG2 cell free culture (AID 720684)
Summary of the method: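 Ex 540 / Em 590 nm read of compound in cell-free MEM (10% FBS). Rose Bengal sodium reference.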

[15] = qHTS assay to test for compound auto fluorescence at 460 nm (blue) in HepG2 cell free culture (AID 720685)
Summary of the method: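 Cell-free plates of MEM plus 10% FBS received 23 nL compound or DMSO vehicle; blue-channel (405/460 nm) intensity scored against triamterene as reference fluorophore.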

[16] = qHTS assay to test for compound auto fluorescence at 535 nm (green) in HepG2 cell free culture (AID 720686)
[17] = qHTS assay to test for compound auto fluorescence at 460 nm (blue) in HepG2 cells (AID 720687)
Summary of the method: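 Cells (2,000/well in MEM with 10% FBS) attached overnight at 37 C, then were exposed to compound or DMSO for 1 hr at 37 C, 5% CO2. Fluorescence read at Ex/Em 405/460 nm, expressed as triamterene-equivalent signal.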

[18] = target: Glucocorticoid receptor (Homo sapiens) (UniProt P04150); assay: qHTS assay to identify small molecule antagonists of the glucocorticoid receptor (GR) signaling pathway (AID 720692; active means well fitted inhibition curve with a large enough effect in the signal ratio in the repeat runs, not every such curve was filed as active; the % refers to the signal ratio; further: potency means the concentration at half of the fitted maximal effect)
Glucocorticoid receptor (Homo sapiens), sequence (P04150 whole entry, looked up): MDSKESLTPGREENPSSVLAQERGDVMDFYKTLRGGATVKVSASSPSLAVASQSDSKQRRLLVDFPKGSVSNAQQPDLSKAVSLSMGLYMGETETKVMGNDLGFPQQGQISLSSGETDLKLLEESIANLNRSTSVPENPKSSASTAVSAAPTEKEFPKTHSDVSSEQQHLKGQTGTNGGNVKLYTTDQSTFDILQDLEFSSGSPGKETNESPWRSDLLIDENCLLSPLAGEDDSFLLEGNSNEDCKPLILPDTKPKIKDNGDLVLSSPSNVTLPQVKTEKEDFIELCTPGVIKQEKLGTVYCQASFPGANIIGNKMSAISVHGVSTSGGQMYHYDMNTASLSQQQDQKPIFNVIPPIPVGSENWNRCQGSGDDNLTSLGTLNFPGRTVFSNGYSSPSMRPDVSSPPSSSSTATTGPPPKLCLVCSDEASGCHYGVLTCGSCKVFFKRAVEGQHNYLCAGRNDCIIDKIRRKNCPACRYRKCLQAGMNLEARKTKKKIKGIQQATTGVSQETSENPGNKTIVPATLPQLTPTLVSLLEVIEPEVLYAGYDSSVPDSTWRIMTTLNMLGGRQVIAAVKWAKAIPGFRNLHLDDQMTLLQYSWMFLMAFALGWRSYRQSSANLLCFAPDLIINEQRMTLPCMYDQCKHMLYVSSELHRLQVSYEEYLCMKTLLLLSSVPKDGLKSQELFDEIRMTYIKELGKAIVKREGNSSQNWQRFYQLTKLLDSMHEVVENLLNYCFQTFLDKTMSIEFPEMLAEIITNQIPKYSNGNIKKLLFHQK
Summary of the method: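 GRE-bla HeLa line, dex-stimulated (5 nM final). Compound exposure 18 h, 37 C. Beta-lactamase FRET read after 2 h RT substrate.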

[19] = qHTS assay for small molecule agonists of the p53 signaling pathway (AID 651631; calls by dose curve; further: potency means the concentration at half of the fitted maximal effect; nearly all actives have a fitted effect of over 15% in size)
Summary of the method: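 HCT-116 p53RE-bla reporter line, 16 h compound treatment at 37 °C, then fluorescence after 2 h with B/G FRET substrate.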

[20] = target: Glucocorticoid receptor (Homo sapiens) (UniProt P04150); assay: qHTS assay to identify small molecule agonists of the glucocorticoid receptor (GR) signaling pathway (AID 720691; active means well fitted activation curve with a large enough effect in the signal ratio in the repeat runs, not every such curve was filed as active; the % refers to the signal ratio); conditions: GR-bla HeLa, beta-lactamase reporter ratio, 18 h; activation: at 62.4 µM (top of the series)
Summary of the method: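 A HeLa cervical cancer line expressing GR and a glucocorticoid response element-driven beta-lactamase gene is treated with compounds for 18 h; LiveBLAzer B/G FRET substrate is then applied and fluorescence read.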

Measured: Potency

CCCCCCCCOC(=O)c1ccc(O)cc1
active: [4] 24.3 µM | [5] 17.2 µM
inactive: [1] | [2] | [3] | [6] | [7] | [8] | [9] | [10] | [11] | [12] | [13] | [14] | [15] | [16] | [17]

CCCCCCCCCCC=O
inactive: [1] | [2] | [3] | [4] | [5] | [6] | [7] | [8] | [10] | [11] | [12] | [13] | [14] | [15] | [16] | [17] | [18]

O=C(c1ccc(O)cc1O)c1ccc(O)cc1O
inactive: [1] | [2] | [3] | [4] | [6] | [7] | [8] | [9] | [10] | [11] | [12] | [13] | [14] | [15] | [17]
active: [5] 12.2 µM and 7.7 µM | [18] 24.6 µM

O=c1c(-c2ccccc2)c1-c1ccccc1
active: [19] 18.8 µM | [2] 13.3 µM | [5] 23.7 µM | [18] 23.9 µM
inactive: [4] | [7] | [8] | [10] | [11] | [12] | [13] | [14] | [15] | [17]

CCCCCCCCOc1ccccc1C(=O)Nc1ccc(C(=O)OCC[N+](C)(CC)CC)cc1
active: [2] 23.7 µM | [5] 31.2 µM
inactive: [1] | [3] | [4] | [6] | [7] | [8] | [9] | [10] | [11] | [12] | [13] | [14] | [15] | [16] | [17]

CC(C)=CCOc1ccc(/C=C/C(=O)c2ccc(OCC=C(C)C)cc2OCC(=O)O)cc1
active: [2] 10.6 µM | [5] 23.7 µM | [18] 7.56 µM
inactive: [1] | [3] | [4] | [6] | [7] | [8] | [9] | [10] | [11] | [12] | [13] | [14] | [15] | [16] | [17] | [20]

O=c1cccccc1O
inactive: [1] | [2] | [3] | [4] | [6] | [7] | [8] | [9] | [10] | [11] | [12] | [13] | [14] | [15] | [16] | [17] | [20]
active: [5] 3.93 µM

CCCCCCCC[P+](CCCCCCCC)(CCCCCCCC)CCCCCCCC
active: [2] 12.1 µM | [3] 13.6 µM | [4] 21.6 µM | [5] 0.0963 µM
inactive: [1] | [6] | [7] | [8] | [9] | [10] | [11] | [12] | [13] | [14] | [15] | [16] | [17]

O=C(OCC(COC(=O)c1ccccc1)(COC(=O)c1ccccc1)COC(=O)c1ccccc1)c1ccccc1
active: [5] 3.06 µM
inactive: [1] | [2] | [3] | [4] | [6] | [7] | [8] | [9] | [10] | [11] | [12] | [13] | [14] | [15] | [16] | [17]

Cc1[nH]cnc1C[C@H]1CCc2c(C)c3ccccc3n2C1=O
inactive: [1] | [2] | [3] | [4] | [7] | [8] | [10] | [11] | [12] | [13] | [14] | [15] | [16] | [17] | [18]

CN(C)c1ccc(SC#N)cc1
inactive: [1] | [2] | [3] | [4] | [6] | [7] | [8] | [9] | [10] | [11] | [12] | [13] | [14] | [15] | [16] | [17] | [20]

Clc1ccc2n[nH]nc2c1
inactive: [1] | [2] | [3] | [4] | [6] | [7] | [8] | [9] | [10] | [11] | [12] | [13] | [14] | [15] | [16] | [17]

Cc1ccc(O)c2ncccc12
inactive: [1] | [2] | [3] | [4] | [6] | [7] | [8] | [10] | [11] | [12] | [13] | [14] | [15] | [16] | [17] | [18]

— PubChem BioAssay (Tox21)
